What all share (assay): NCI-60 one-dose screen, 48 h (100 = growth as untreated, 0 = no growth, -100 = all killed)
Holding throughout (settings): 10 µM unless noted

Test [1] concerns NCI-H23 lung.
In test [2] the test system is NCI-H226 lung.
Test [3] deals with NCI-H322M lung.
The test system of test [4] is HOP-62 NSCLC.
The test system of test [5] is NCI-H460 lung.
Test [6] relates to A549/ATCC NSCLC.
For test [7], the system named is 786-0 renal.
Test [8] has as its system COLO 205 colon.
The subject of test [9] is DU-145 prostate.
The test system of test [10] is K-562 leukemia.
The test system of test [11] is MALME-3M melanoma.
Test [12] concerns MDA-MB-231 breast.
For test [13], the system named is RXF 393 renal.
Test [14] concerns SF-268 CNS.
Test [15] concerns SF-295 CNS.
Test [16] has as its system SF-539 CNS.
The test system of test [17] is UACC-257 melanoma.
The subject of test [18] is M14 melanoma.

The structures appear in SMILES notation. Compounds without any hit were thinned out: in the full panel of roughly 83,000, 20% have a hit.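 In brief: 96-well plates, 48 h treatment, single concentration, percent growth endpoint.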 A number with no mark means an inactive call. Activity calls are given as the source filed them. The calls were made as follows: active = growth percent below 10; inactive = the rest.

Consider `COc1ccc(/C=N/c2cc(C(C)(C)C)nn2-c2ccccc2)cc1`, for which the growth was 106% in [1]; 89% in [2]; 110% in test [3]; 111% in test [4]; 97.1% in test [5]; 101% in test [6]. For the same compound, the growth in test [7] was 93.7%; in test [8], 105%; in test [9] it was 113%; in [10] it was 92.2%; in test [11], 121%; in test [12], 99.7%. The growth in test [13] is 126%; in [14], 101%; in test [15] it was 96.6%; in test [16], 92.5%; in test [17], 96.8%; in [18], 115%.

As for `CCCCCCCCCCCCCCCCNC(=S)N/N=C/c1ccc(OC)cc1`, the growth is 103% in [1]; 98.6% in test [2]; 108% in test [3]; 117% in test [4]; 104% in test [5]; 96.1% in test [6]. Moreover, the growth in test [7] is 95.3%; in test [8], 115%; in test [9], 104%; in test [10], 105%; in test [11] it was 103%; in test [12], 95.1%. In addition, the growth in [13] was 92%; in test [14] it was 107%; in test [15] it was 84.9%; in [16] it was 91.7%; in test [17], 99.3%; in test [18] it was 96.1%.

`COc1cc(-c2nn(-c3ccc(NC(=O)Nc4cc(C(F)(F)F)cc(C(F)(F)F)c4)cc3)cc2-c2ccncc2)ccc1Cl`: the growth is 8.45% (active) in test [1]; 18.4% in test [2]; 6.93% (active) in test [3]; 12.2% in [4]; -20.6% (active) in test [5]; 12.1% in test [6]. Besides, the growth in test [7] was -41.4% (active); in [8], -89.8% (active); in test [9] it was 16.8%; in [10] it was 17.2%; in test [11], -1.21% (active); in [12], -18.7% (active). Further, the growth in test [13] is -2.81% (active); in [14], 14.1%; in test [15], -34.8% (active); in [16] it was 15.8%; in [17], -1.38% (active); in test [18], 4.73% (active).

Turning to `COc1ccc(C(=O)N2N=C(c3ccc(Br)cc3)CC2c2cn(-c3ccccc3)nc2-c2ccccc2)cc1` (configuration not stated), the growth in test [1] is 42.4%; in [2], 88.9%; in [3], 78%; in [4], 22.6%; in [5], 41.8%; in [6], 22.8%. The growth was 74% in test [7]; 26.2% in [8]; 47.2% in test [9]; 43.4% in [10]; 73.1% in test [11]; 61.3% in test [12]. Moreover, the growth is 82.4% in test [13]; 71.9% in test [14]; 70.9% in [15]; 92.4% in test [16]; 79.6% in [17]; 39.1% in test [18].

Consider `Oc1ccc(Br)cc1/C=N/NC(=S)NC12CC3CC(CC(C3)C1)C2`, for which the growth in test [1] is 1.36% (active); in test [2], 31.5%; in test [3] it was 36.5%; in [4], 16.1%; in test [5], 2.18% (active); in test [6], 8.34% (active). Further, the growth in [7] is 54.8%; in test [8], 68%; in test [9], 9.26% (active); in [10], 0.99% (active); in [11], 17.6%; in [12], -4.61% (active). Besides, the growth is -15.6% (active) in [13]; 8.34% (active) in test [14]; 17% in test [15]; 36.7% in [16]; 26.1% in [17]; 20.6% in [18].

Consider `CCCCCCCCCCCCOC(=O)/C=C\C(=O)NC(N)=O`, for which the growth in test [1] was 110%; in [2], 96.8%; in test [3], 111%; in test [4] it was 101%; in test [5] it was 93.2%; in test [6], 81.6%. Also, the growth in [7] is 89.9%; in [8], 111%; in test [9], 95.4%; in test [10], 44.2%; in test [11], 102%; in test [12], 93.5%. The growth was 69.3% in [13]; 107% in [14]; 102% in test [15]; 95.5% in test [16]; 85.2% in test [17]; 93.6% in test [18].

Turning to `CCCCCCCCCCCC(=O)OC(C)C(=O)Nc1ccccc1` (configuration not stated), the growth in test [1] was 98.9%; in test [2], 103%; in [3] it was 95.3%; in test [4], 97.4%; in [5], 104%; in [6], 104%. In addition, the growth was 94.7% in [7]; 102% in test [8]; 106% in test [9]; 97.7% in [10]; 96.3% in test [11]; 109% in test [12]. In addition, the growth in [13] is 117%; in [14] it was 102%; in test [15] it was 85.7%; in test [16], 98.9%; in [17], 99.7%; in [18], 96.9%.

Regarding `O=C(Nc1ccc(-n2cc(-c3ccncc3)c(-c3ccc(Cl)c(O)c3)n2)cc1)c1cc(Cl)cc(Cl)c1`, the growth is 60.3% in [1]; 111% in [2]; 60.4% in test [3]; 22.2% in test [4]; 14.1% in test [5]; 41.4% in [6]. Further, the growth in test [7] was -39% (active); in test [8], 72.9%; in test [9] it was 72.8%; in test [10] it was 13.9%; in test [11] it was 24.7%; in [12] it was 24.2%. For the same compound, the growth in test [13] was -69% (active); in test [14] it was 74.5%; in [15], -61.6% (active); in [16], 26%; in test [17] it was 54.7%; in test [18], -49.1% (active).

As for `COc1cc([C@@H]2c3cc4c(cc3[C@H](O)[C@H]3COC[C@@H]23)OCO4)cc(OC)c1OC`, the growth in [1] was 91.8%; in [2], 88.8%; in [3], 104%; in test [4], 65.4%; in test [5], 94.4%; in [6], 98.8%. Besides, the growth in test [7] was 78.5%; in [8] it was 96.7%; in test [9], 96.7%; in [10], 39.1%; in test [11], 43.3%; in [12] it was 73.8%. In addition, the growth in test [13] was 83.1%; in [14], 80.9%; in test [15], 56.3%; in [16] it was 75%; in test [17], 75.8%; in test [18], 42.4%.

(Values after PubChem BioAssay (NCI).)
